# Whole data set: some 33,000 sequences, median “E-score (-0.5 to 0.5)” near -0.015, cut for the highest 2% near 0.3. Shown is part of a subset that was picked to be rich in the highest values.
# Biological target: T1, Abf1 (UniProt P14164)
# T1 sequence: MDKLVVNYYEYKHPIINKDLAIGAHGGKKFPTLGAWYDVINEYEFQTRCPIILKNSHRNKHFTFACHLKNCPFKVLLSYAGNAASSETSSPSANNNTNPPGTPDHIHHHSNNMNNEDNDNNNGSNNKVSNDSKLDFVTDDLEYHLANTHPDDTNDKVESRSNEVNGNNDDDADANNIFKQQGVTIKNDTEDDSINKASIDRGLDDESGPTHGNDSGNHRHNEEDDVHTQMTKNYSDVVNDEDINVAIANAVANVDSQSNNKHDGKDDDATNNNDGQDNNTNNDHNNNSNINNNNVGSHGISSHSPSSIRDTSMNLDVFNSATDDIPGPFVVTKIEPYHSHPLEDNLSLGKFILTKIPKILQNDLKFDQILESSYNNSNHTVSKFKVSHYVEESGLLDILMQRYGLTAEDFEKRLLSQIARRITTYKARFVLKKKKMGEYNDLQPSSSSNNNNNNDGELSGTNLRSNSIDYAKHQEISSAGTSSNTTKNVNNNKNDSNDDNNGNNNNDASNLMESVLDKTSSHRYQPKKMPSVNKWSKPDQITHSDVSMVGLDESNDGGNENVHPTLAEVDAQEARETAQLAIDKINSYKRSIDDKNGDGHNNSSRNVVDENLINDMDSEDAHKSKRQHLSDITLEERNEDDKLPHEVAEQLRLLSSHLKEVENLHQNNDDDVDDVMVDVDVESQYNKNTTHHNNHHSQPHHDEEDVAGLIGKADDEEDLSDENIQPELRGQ
# Experiment: PBM E-score (8-mer binding enrichment) (E-score (-0.5 to 0.5)); higher = stronger / more preferred TF binding
# Conditions: protein concentration: 200 nM; construct: GST-full length
# Procedure: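 Universal 'all 10-mer' protein binding microarrays (Agilent AMADID 015681) probed with GST-tagged S. cerevisiae TFs (full-length or DBD) made by in vitro transcription/translation (PURExpress), about 100-200 nM. Bound TF was detected with fluorescent anti-GST. Each ungapped 8-mer (which stands for itself and its reverse complement) is scored by the PBM enrichment score (E-score), a modified Wilcoxon-Mann-Whitney statistic from -0.5 to +0.5, computed with the Universal PBM Analysis Suite. Scale: above 0.35 generally sequence-specific binding.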
row,Sequence,PBM E-score
1,ACGATAAT,0.303
2,GACCGTGC,0.108
3,CATTGCCG,0.0936
4,CCGAACAA,-0.0373
5,ACTTGAAT,0.0842
6,TCAGTAGA,-0.0357
7,GATCATGA,0.227
8,AGGTTTGA,-0.188
9,CACCACGA,0.202
10,CACGACGA,0.263
11,ACGTGTAA,0.235
12,CCGAACTA,-0.143
13,CACAACCC,-0.194
14,TGAATTCA,0.171
15,AGACATCG,0.111
16,TGACGACA,0.361
17,TACGTTAA,0.132
18,TACCAAAA,0.0276
19,CCGCGACG,0.32
20,GGGACGAA,0.0455
21,GAAACGAC,0.153
22,CGTTCAGA,0.0456
23,CTTTATCC,-0.0621
24,ACTGACGA,0.305
25,AACTGCGA,-0.0488

row,Sequence,PBM E-score
1,AGGTATAG,-0.1
2,GGTTAACA,-0.138
3,CGCGTGAG,0.00035
4,AGCGTTTG,-0.116
5,GAGCACTA,0.0823
6,ATGATATC,0.362
7,ATACGGTA,0.319
8,AATGACCT,0.223
9,TGTAACAA,0.0346
10,CACTAATA,0.255
11,CGAGTGAG,-0.011
12,CATTCGCC,0.0362
13,AAAACGAA,0.167
14,ACGACTAA,0.0761
15,CACGACAC,0.296
16,AATCGTCC,0.168
17,AGTCATGA,0.149
18,AGTATATC,0.0567
19,CGAGTGAA,-0.14
20,GACGGGAC,-0.171
21,ATGTGATC,0.18
22,CCGTACAA,0.432
23,AGCTACCG,-0.0848
24,ATAAATAG,0.104
25,AATATCGT,0.398

row,Sequence,PBM E-score
1,AGACGGGG,0.0661
2,AGGGTGAT,0.335
3,ATACGGAA,0.299
4,GATCGCGA,0.315
5,GGGAACCA,-0.249
6,GAACGATC,0.298
7,AACGCAAC,0.0366
8,TAACGAGA,0.295
9,TCACTACA,0.344
10,AACATCAG,0.0871
11,GTGATGCA,0.185
12,GTACACGA,0.362
13,CATGGCGG,-0.0941
14,AGACATAA,-0.0415
15,CTCATTTC,0.0189
16,AAGCTCTC,-0.125
17,AATATCAC,0.441
18,GGTCACTA,0.281
19,CGAACCAA,0.0494
20,ACATTGGG,-0.0776
21,GTGATAAA,0.412
22,GTCCTATA,-0.0768
23,CGTTCGAC,0.122
24,AGGTGTCA,-0.0121
25,CTGGATGA,0.0651

row,Sequence,PBM E-score
1,TAATACGA,0.337
2,AGTGACTA,0.324
3,AGCTGCTC,-0.148
4,ATATATCC,0.171
5,ACGCACCA,-0.101
6,CAGTAATC,-0.00799
7,TCAGTCCA,-0.171
8,CCGAGTTA,0.0322
9,TCCGTTAA,0.0849
10,CGGTCAGC,-0.137
11,CGATATCG,0.372
12,GAATACGA,0.253
13,AATACTAT,-0.00924
14,ATACGAAC,0.294
15,ACCCGTAA,0.0373
16,CCGTCTAA,0.266
17,GATATATC,0.332
18,ATTCGGTC,0.0175
19,AATGTCAC,0.416
20,GATGTCAC,0.395
21,GCACTATA,0.017
22,GAGCTGCC,-0.0575
23,AGGTTATC,0.0463
24,CGTACGCA,0.217
25,AAGTGGTC,-0.131

row,Sequence,PBM E-score
1,CATGACAG,0.0583
2,CCTTACAC,-0.0587
3,AAAGAGTG,-0.101
4,CCGCCATA,-0.072
5,ACGTCTAG,0.167
6,CATCGCGA,0.2
7,AGGTGATC,0.276
8,CTGATCAA,-0.114
9,GGCGACAA,0.0843
10,GTTGACTA,-0.164
11,GGTATTGA,0.00996
12,AGTGACCA,0.308
13,AGACGAAC,0.24
14,CACGGCAA,0.219
15,CCGTATAC,0.272
16,CTAGTGAG,-0.0339
17,CCGTGTAA,0.217
18,GCGTAGAA,0.0196
19,ACATCACT,0.415
20,GTTTATTA,0.0803
21,CTATCGTC,0.252
22,AACGTACA,0.0978
23,GAGATAAC,0.138
24,GGTGACAC,0.238
25,CATTTGAG,0.0534

row,Sequence,PBM E-score
1,GTCGCGAA,0.188
2,GAACAATC,0.0605
3,ACGTTTAA,0.245
4,CGTGATAA,0.408
5,TGATATCA,0.34
6,ACGTTCAA,0.155
7,ACGACAAC,0.265
8,ATACGCGG,-0.114
9,GCCGTGCA,0.223
10,ATCATCAG,0.16
11,AATGTCGG,-0.0313
12,AATCCAGT,0.0412
13,ATATATAC,0.262
14,CACGATTA,0.247
15,AGCACTAG,0.0299
16,GAGCCCCC,-0.283
17,AGGTCACG,0.235
18,ATAAGTGG,0.126
19,ATAGTGAA,0.0719
20,GCCGTAGC,0.0651
21,AAGCGGGC,-0.381
22,ACAACTTA,0.0805
23,CATATAAC,0.155
24,TCACGTCA,0.331
25,CGTGGGAG,0.0501

row,Sequence,PBM E-score
1,TAATTGGA,0.141
2,AACGGCGA,0.327
3,CAGAATTC,0.0421
4,ACGTATGA,0.332
5,GAATGACC,0.0136
6,CGTGATCA,0.379
7,ATGCTAAA,0.0969
8,GATCGACA,0.013
9,AGAGTGAC,0.288
10,ACGTATAG,0.186
11,AACGACGG,0.249
12,CTTATCAA,0.164
13,GATAATAA,0.24
14,CGGTCGCC,-0.00137
15,ATGACAGC,0.199
16,CACTGTCA,0.234
17,AACCGGTC,-0.154
18,AAATGAGG,0.0174
19,CGCGTGAC,0.303
20,GAACTCTC,-0.211
21,AACTAATA,0.306
22,GGACAAAA,-0.0523
23,CCTTCGTA,0.292
24,AAGTCACA,0.125
25,CGATGAGA,0.19

row,Sequence,PBM E-score
1,AGGTATGC,0.0905
2,GAGTAAAA,0.0646
3,GCATGATA,0.268
4,AATGGTCC,-0.0212
5,CAGCAAGG,-0.192
6,GAATGATC,0.32
7,GGGTGAAA,0.0485
8,GCTGTCAC,0.197
9,CGGAAGAG,-0.212
10,CTTCTTTA,0.12
11,CCGACATC,0.218
12,TAAACTCA,-0.0231
13,GCGTGACC,0.108
14,ATCATTCC,0.25
15,GAGTGACA,0.432
16,CCGTGTGA,0.301
17,CCTTATCA,0.236
18,ACGAAAAG,0.218
19,AATCGTGC,0.311
20,CATCGTCG,0.231
21,ATCACTCA,0.369
22,CTGTTTGC,0.0145
23,ACGGTCGC,0.134
24,ACTCTGAC,-0.0634
25,CCTGGCGA,-0.127

row,Sequence,PBM E-score
1,AACACTAC,-0.0369
2,CATATCAA,0.222
3,AGTGCGAA,-0.196
4,ATTTCTTG,0.167
5,TAACGAAA,0.243
6,AGCTACCC,-0.0429
7,AGTTCGTA,0.264
8,ACGTCTAA,0.196
9,ATTAGTGA,0.365
10,GTCACTCA,0.238
11,AGCAGGTG,-0.0258
12,GAACGATA,0.301
13,ACGCACAT,-0.00733
14,CCTCTATC,-0.0168
15,GGTGATAC,0.186
16,CGCACGAA,0.321
17,CGGTACAA,0.211
18,ACCGTTTC,0.0554
19,AAGTGAGG,-0.0213

# Reference: the supplement of paper PMC3334620
